These results are taken from publication PMC12820563, “FoxP3 forms a head-to-head dimer in vivo and stabilizes its multimerization on adjacent microsatellites”.

Whole data set: some 16,000 sequences, median “rpm ratio (pull-down/input)” near 0.94, cut for the highest 2% near 1.7. The full list was thinned out, with the highest values kept by preference.

This experiment addresses T1, MBP-FoxP1dN (Mus musculus, UniProt P58462 326-579).
T1 sequence: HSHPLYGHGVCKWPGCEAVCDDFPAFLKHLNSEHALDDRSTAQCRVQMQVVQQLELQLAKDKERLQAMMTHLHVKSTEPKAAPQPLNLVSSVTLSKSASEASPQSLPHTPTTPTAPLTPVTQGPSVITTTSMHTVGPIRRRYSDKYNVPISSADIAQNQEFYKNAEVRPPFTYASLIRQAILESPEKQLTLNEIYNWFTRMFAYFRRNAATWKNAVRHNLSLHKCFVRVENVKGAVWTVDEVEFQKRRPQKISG
As to the kind of experiment: PD-seq (MBP pull-down with sequencing); 20 mM Tris-HCl pH 7.5, 100 mM NaCl, 1.5 mM MgCl2, 0.4 uM protein, 0.1 uM dsDNA library, 30 min, room temperature, amylose pull-down; high values mean tight binding. To be noted: protein: recombinant; tags: His6-MBP; chain copies: 2; dsDNA, one strand shown. Summed up:
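A fragment of mouse FoxP3 or FoxP1 without its N-terminus, carrying a His6-MBP tag and produced in E. coli, was combined at 0.4 µM with a 0.1 µM degenerate double-stranded DNA library filled in with Klenow. The mixture sat for 30 min at room temperature in Tris pH 7.5 buffer containing NaCl and MgCl2. Protein–DNA complexes were captured on amylose resin, washed three times, and the DNA was freed with proteinase K, barcoded by PCR and sequenced on Illumina. Binding is expressed as reads-per-million enrichment of pull-down over input, with replicates pooled.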
“GATGATTGTTCTCCCAGCTGATGAATTTGCATCCTCGAGTAAACAAATTTTCCTAATCTTTCTGTTCAAGCGCCATCTAC”: the binding signal is 1.77 RPM ratio (pull-down/input).
With “GATGATTGTTCTCCCAGCTGATGAATTGTCCTCCTCGAGTAAACAAATTTTCCTAATCTTTCTGTTCAAGCGCCATCTAC”, the binding signal was 1.03 RPM ratio (pull-down/input).
Turning to “GATGATTGTTCTCCCAGCTGATGAATTACATTCCTCGAGTAAACAAATTTTCCTAATCTTTCTGTTCAAGCGCCATCTAC”, the binding signal was 1.2 RPM ratio (pull-down/input).
In the case of “GATGATTGTTCTCCCAGCTGATGAATTGCGATAATCGAGTAAACAAATTTTCCTAATCTTTCTGTTCAAGCGCCATCTAC”, the binding signal was 1.43 RPM ratio (pull-down/input).
“GATGATTGTTCTCCCAGCTGATGAATTGTTAAACTCGAGTAAACAAATTTTCCTAATCTTTCTGTTCAAGCGCCATCTAC”: the binding signal was 1.1 RPM ratio (pull-down/input).
Regarding “GATGATTGTTCTCCCAGCTGATGAATTAATGTAGTCGAGTAAACAAATTTTCCTAATCTTTCTGTTCAAGCGCCATCTAC”, the binding signal is 1.24 RPM ratio (pull-down/input).
For “GATGATTGTTCTCCCAGCTGATGAATTATTTGCGTCGAGTAAACAAATTTTCCTAATCTTTCTGTTCAAGCGCCATCTAC” the value was 1.66 RPM ratio (pull-down/input).
As for “GATGATTGTTCTCCCAGCTGATGAATTACTATATTCGAGTAAACAAATTTTCCTAATCTTTCTGTTCAAGCGCCATCTAC”, the binding signal was 1.23 RPM ratio (pull-down/input).
As for “GATGATTGTTCTCCCAGCTGATGAATTTGAGCTTTCGAGTAAACAAATTTTCCTAATCTTTCTGTTCAAGCGCCATCTAC”, the binding signal is 0.854 RPM ratio (pull-down/input).
For “GATGATTGTTCTCCCAGCTGATGAATTCATATTGTCGAGTAAACAAATTTTCCTAATCTTTCTGTTCAAGCGCCATCTAC” the value was 1.9 RPM ratio (pull-down/input); for “GATGATTGTTCTCCCAGCTGATGAATTGTTGTCTTCGAGTAAACAAATTTTCCTAATCTTTCTGTTCAAGCGCCATCTAC”, 2.29 RPM ratio (pull-down/input).
Consider “GATGATTGTTCTCCCAGCTGATGAATTGATTATGTCGAGTAAACAAATTTTCCTAATCTTTCTGTTCAAGCGCCATCTAC”, for which the binding signal was 1.31 RPM ratio (pull-down/input).
Turning to “GATGATTGTTCTCCCAGCTGATGAATTAACAAGGTCGAGTAAACAAATTTTCCTAATCTTTCTGTTCAAGCGCCATCTAC”, the binding signal is 1 RPM ratio (pull-down/input).
As for “GATGATTGTTCTCCCAGCTGATGAATTTGTAAGATCGAGTAAACAAATTTTCCTAATCTTTCTGTTCAAGCGCCATCTAC”, the binding signal was 1.09 RPM ratio (pull-down/input).
On to “GATGATTGTTCTCCCAGCTGATGAATTCACGGGTTCGAGTAAACAAATTTTCCTAATCTTTCTGTTCAAGCGCCATCTAC”, for which the binding signal is 0.766 RPM ratio (pull-down/input).
For “GATGATTGTTCTCCCAGCTGATGAATTGATGCATTCGAGTAAACAAATTTTCCTAATCTTTCTGTTCAAGCGCCATCTAC”, the binding signal is 1.74 RPM ratio (pull-down/input).
For the sequence “GATGATTGTTCTCCCAGCTGATGAATTGCATCATTCGAGTAAACAAATTTTCCTAATCTTTCTGTTCAAGCGCCATCTAC”, the binding signal is 1.84 RPM ratio (pull-down/input).
For “GATGATTGTTCTCCCAGCTGATGAATTCTTCCAATCGAGTAAACAAATTTTCCTAATCTTTCTGTTCAAGCGCCATCTAC” the value was 0.955 RPM ratio (pull-down/input); for “GATGATTGTTCTCCCAGCTGATGAATTTGGGTCTTCGAGTAAACAAATTTTCCTAATCTTTCTGTTCAAGCGCCATCTAC”, 0.904 RPM ratio (pull-down/input).
As for “GATGATTGTTCTCCCAGCTGATGAATTGATGACGTCGAGTAAACAAATTTTCCTAATCTTTCTGTTCAAGCGCCATCTAC”, the binding signal is 1.06 RPM ratio (pull-down/input).
Take “GATGATTGTTCTCCCAGCTGATGAATTGTTATATTCGAGTAAACAAATTTTCCTAATCTTTCTGTTCAAGCGCCATCTAC”: the binding signal is 1.57 RPM ratio (pull-down/input).
With “GATGATTGTTCTCCCAGCTGATGAATTGAGTGACTCGAGTAAACAAATTTTCCTAATCTTTCTGTTCAAGCGCCATCTAC”, the binding signal was 0.833 RPM ratio (pull-down/input).
On to “GATGATTGTTCTCCCAGCTGATGAATTGAAACGCTCGAGTAAACAAATTTTCCTAATCTTTCTGTTCAAGCGCCATCTAC”, for which the binding signal is 0.86 RPM ratio (pull-down/input).
Next, “GATGATTGTTCTCCCAGCTGATGAATTGTATATTTCGAGTAAACAAATTTTCCTAATCTTTCTGTTCAAGCGCCATCTAC”: 1.52 RPM ratio (pull-down/input); “GATGATTGTTCTCCCAGCTGATGAATTTATTCTTTCGAGTAAACAAATTTTCCTAATCTTTCTGTTCAAGCGCCATCTAC”: 1.34 RPM ratio (pull-down/input).
With “GATGATTGTTCTCCCAGCTGATGAATTAAGAGAATCGAGTAAACAAATTTTCCTAATCTTTCTGTTCAAGCGCCATCTAC”, the binding signal is 0.949 RPM ratio (pull-down/input).
As for “GATGATTGTTCTCCCAGCTGATGAATTTCTGCAGTCGAGTAAACAAATTTTCCTAATCTTTCTGTTCAAGCGCCATCTAC”, the binding signal is 0.883 RPM ratio (pull-down/input).
Turning to “GATGATTGTTCTCCCAGCTGATGAATTTCTACGATCGAGTAAACAAATTTTCCTAATCTTTCTGTTCAAGCGCCATCTAC”, the binding signal is 0.948 RPM ratio (pull-down/input).
For the sequence “GATGATTGTTCTCCCAGCTGATGAATTTGTAGTATCGAGTAAACAAATTTTCCTAATCTTTCTGTTCAAGCGCCATCTAC”, the binding signal was 1.47 RPM ratio (pull-down/input).
Next, “GATGATTGTTCTCCCAGCTGATGAATTATGTCTGTCGAGTAAACAAATTTTCCTAATCTTTCTGTTCAAGCGCCATCTAC”: 0.913 RPM ratio (pull-down/input).
On to “GATGATTGTTCTCCCAGCTGATGAATTATCGTTATCGAGTAAACAAATTTTCCTAATCTTTCTGTTCAAGCGCCATCTAC”, for which the binding signal is 1.11 RPM ratio (pull-down/input).
For “GATGATTGTTCTCCCAGCTGATGAATTTTTGCAATCGAGTAAACAAATTTTCCTAATCTTTCTGTTCAAGCGCCATCTAC”, the binding signal is 1.26 RPM ratio (pull-down/input).
